A selection: hits, their analogues and other compounds. The true share with any hit is near 2.9%.
a7 integrin act: activates integrin-mediated alleviation for muscular dystrophy; alpha7betagal myoblasts, beta-gal FDG fluorescence, 48 h; Potency, µM (series often up to 38.3 µM), without a hit: at the top dose activation, hits mostly activators; 0.064% of 350,000 active;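 also: potency is read from the fitted curve at half-maximal effect; 100% = response of the positive control SU9516; nearly all actives have a fitted effect of over 60% in size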
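alpha7betagal+/- myoblasts (passage 13, 250/well) treated 48 h at 37C with compounds at 1:260 dilution of DMSO stock. Lysed, then beta-galactosidase activity read as FDG fluorescence (ex 480/em 540) after 30 min, with pre-read for autofluorescence.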
IDH1 R132H inh: inhibitors of human mutant IDH1 R132H. O75874. IDH1-R132H enzyme, NADPH consumption, diaphorase/resazurin fluorescence. Potency, µM (series often up to 76.6 µM), for the others: at the highest dose activity change, negative = inhibition, actives largely listed as inhibitors. 0.093% of 390,000 active. AID 602179; also: potency is read from the fitted curve at half-maximal effect; % is scaled to controls: 0 for no effect and ±100 for the full control effect; nearly all actives have a fitted effect of over 65% in size
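IDH1-R132H (0.5 ug/mL) preincubated 30 min with compound, then NADPH (0.016 mM) and alpha-KG (2 mM) added; 80 min at RT, pH 7.5. Remaining NADPH coupled via diaphorase/resazurin to fluorescence (540/590 nm); concentration-response curves normalized to no-enzyme control.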
B2AR arrestin: agonists driving beta-arrestin recruitment to human beta2-adrenergic receptor; P07550; beta-arrestin recruitment to beta2AR, cell-based reporter; Potency, µM (titrated, usually from 46.1 µM), inactives show at the highest dose activation, usual class: activators; 0.02% of 330,000 active;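 also: potency is read from the fitted curve at half-maximal effect; 0% = DMSO controls and full agonism = EC100 isoproterenol or metaproterenol; nearly all actives have a fitted effect of over 65% in size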
Target sequence (P07550 whole entry, looked up): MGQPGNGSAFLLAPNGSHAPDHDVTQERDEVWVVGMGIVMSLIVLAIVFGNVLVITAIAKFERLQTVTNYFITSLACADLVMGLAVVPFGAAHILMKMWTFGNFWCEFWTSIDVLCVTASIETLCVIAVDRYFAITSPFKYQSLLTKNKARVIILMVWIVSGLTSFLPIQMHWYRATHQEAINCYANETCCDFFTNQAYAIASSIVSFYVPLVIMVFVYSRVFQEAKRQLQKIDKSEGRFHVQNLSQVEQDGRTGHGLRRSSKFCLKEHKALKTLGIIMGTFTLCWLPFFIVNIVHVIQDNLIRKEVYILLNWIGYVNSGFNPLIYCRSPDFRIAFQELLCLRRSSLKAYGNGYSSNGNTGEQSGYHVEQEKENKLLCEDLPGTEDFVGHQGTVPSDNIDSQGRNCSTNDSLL
DRD3 agonist: agonists of human D3 dopamine receptor | 0.58% of 410,000 active | D3R DiscoveRx beta-arrestin cells, luminescence, 90 min | max activation, % | P35462; in the data active = max activation above about 30%; also: 0% is about no effect
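Agonist-mode cell screen: cells plated at 1500/well and incubated overnight at 37 °C, then exposed to library compounds for 90 min at 37 °C. Detection reagent was added for 30–60 min at room temperature, and luminescence was read.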
DRD3 antagonist: D3 dopamine receptor (human) antagonism | D3R cells, DiscoveRx beta-arrestin luminescence, antagonist mode; stronger effect = lower value | max response, negative = inhibition, % | 2.5% of 360,000 active; in the data active = max response below about -50%; inconclusive = no clear call, values can overlap the other calls; also: % is scaled to controls: 0 for no effect and ±100 for the full control effect
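Cells expressing the human receptor were seeded at 1500 cells/well, incubated overnight at 37 degrees C in 5% CO2, then exposed to library compounds with dopamine controls for 90 minutes at 37 degrees C before luminescent detection.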
Active calls of the source: *; ? = inconclusive; nt = not tested or not shown; [ ] = dose if it differs, or a comment. Unless noted, calls follow the shape of the dose curve; as a rule, active = well fitted curve in the direction sought with a large enough effect; inconclusive = small, poorly fitted or top-dose-only effect, or another doubt; inactive = no such curve, though single readings can be large; an effect the other way counts as inactive or inconclusive.

SMILES	a7 integrin act	IDH1 R132H inh	B2AR arrestin	DRD3 agonist	DRD3 antagonist
COc1ccc(CNC(=O)c2c(C)oc3c2C(=O)c2ccccc2C3=O)cc1	-43.1%	3.9%	-0.2%	-7.0	-71.6*
Cc1ccc(Cl)cc1N1CCN(CC(O)COC(C)C)CC1 (configuration not stated)	0.0%	-5.8%	-0.5%	-13.9	-79.2*
CC(C)(C)S(=O)N1Cc2cc(C(=O)N3CCOCC3)nc(-c3cccc(Br)c3)c2[C@H]1CCO (some centres not stated)	nt	nt	nt	3.4	9.3
CCOc1ccc(CC(=O)NCCc2csc(-c3ccc(C(F)(F)F)cc3)n2)cc1	nt	-4.6%	nt	-4.4	nt
COc1ccc(CC(=O)Nc2ccc(S(=O)(=O)N(C)C3CCN(C)CC3)cc2)cc1	7.9%	3.2%	0.1%	-21.1	-3.4
Brc1ccc(CN2CCN(Cc3c[nH]c4ccccc34)CC2)cc1	-52.7%	2.9%	0.5%	-41.0	-64.1*
CCc1ccccc1Nc1cc(C(=O)NC2CCC(C)CC2)c2ccccc2n1 (configuration not stated)	nt	-12.6%	nt	-7.4	nt
CN(C)CCOc1ccc(/C(=C(/CCCl)c2ccccc2)c2ccccc2)cc1	nt	6.9%	nt	-84.6	-91.4*
COc1ccc(C2CC(=O)Oc3c(C(CCN4CCCC(C)C4)c4ccc(N(C)C)cc4)c(OC)cc(OC)c32)cc1 (configuration not stated)	-10.6%	0.7%	0.0%	-29.7	5.8
CCCN(CCC)C(=O)Cn1c(=O)n(-c2cccc(C)c2)c(=O)c2c1c1cc(OC)ccc1n2C	nt	-7.0%	nt	-4.1	nt
COc1ccc(NC(=O)C(c2ccc(OC)cc2)N(Cc2ccco2)C(=O)CC2NC(=O)NC2=O)cc1 (configuration not stated)	30.1%	2.9%	0.0%	4.1	13.0
Cc1ccc(C)c(S(=O)(=O)NCCCc2ccccc2)c1	-0.1%	8.3%	0.5%	0.3	7.2
CCCCS/C(N)=N/N=C/c1cc(C)ccc1O	-24.4%	-1.6%	?	-11.4	-54.8*
CCNC(=O)C1(C)CCCN1C(=O)c1ccc2c(c1)OCO2 (configuration not stated)	nt	nt	nt	86.6*	6.4
O=C1OC2(CCCCC2)CC2=C1C1O[C@](CCCCN3C(=O)c4ccccc4C3=O)(Cc3ccccc31)O2	nt	nt	-0.8%[9.22 µM]	nt	nt
CC(=O)Nc1ccc2c(c1)nc(CN1CCCC1)n2C	-0.1%	-4.9%	0.1%	-32.8	-50.4*
CCC(=O)N1CCCc2cc(S(=O)(=O)N3CCC(C(=O)Nc4ccc(C#N)cc4)CC3)ccc21	nt	18.8%	nt	8.8	nt
CC(C)Cc1nc2oc3c(NCC4CCCO4)ncnc3c2c2c1CCC2 (configuration not stated)	-5.8%	6.6%	0.0%	57.8*	0.9
COc1ccc(-n2ncc(C(=O)Nc3ccc4c(c3)OCCO4)c2C2CCN(C(=O)OC(C)(C)C)CC2)cc1	nt	37.3%	nt	-1.8	nt
C=CCNCCCCOc1cccc(Br)c1	13.4%	19.7%	-0.2%	-17.4	-61.7*
CCS(=O)(=O)N1CCN(Cc2c[nH]c3ccccc23)CC1	-2.8%	6.3%	-0.6%	-4.8	-16.6
CCOC(=O)C1CCN(Cc2ccc(OC)c(OCc3ccccc3)c2)CC1	-32.7%	1.2%	-0.4%	-18.2	-64.6*
Cc1cnc(C(=O)Oc2c(C)ccc(C)c2C)cn1	-9.4%	4.4%	0.3%	-4.5	-12.9
COc1ccc(-c2noc(CCC(=O)N3CCN(c4cccc(Cl)c4)CC3)n2)cc1	-5.1%	-12.6%	-0.3%	14.2	53.2
COc1cc(OC)c(NC(=O)C(C)n2nc(-c3ccc(C)c(C)c3)ccc2=O)cc1Cl (configuration not stated)	nt	-2.7%	nt	0.7	nt
SMILES	a7 integrin act	IDH1 R132H inh	B2AR arrestin	DRD3 agonist	DRD3 antagonist
CN(C(=O)COC(=O)c1ccccc1NCCO)C1CCS(=O)(=O)C1 (configuration not stated)	-6.3%	2.6%	0.0%	1.0	?
CCn1cnc2c1c(=O)n(Cc1cccc(Br)c1)c(=O)n2Cc1ccccc1	-5.5%	-6.9%	0.2%	35.0*	-1.3
CCOC(=O)c1c(NC(=O)CSc2nnc3c(n2)[nH]c2ccc(F)cc23)sc(C(C)=O)c1C	-2.3%	11.0%	0.7%	0.1	-3.6
COc1ccc([N+](=O)[O-])cc1NC(=O)CCN1CCN(c2ccccc2OC)CC1	-13.4%	-2.5%	-0.5%	5.8	-75.5*
CCC(CC)C(=O)Nc1cccc(-c2nc3cccnc3s2)c1C	nt	6.7%	nt	-12.1	nt
COCCNC(=O)Cn1nc(N2CCN(c3ccccc3OC)CC2)ccc1=O	nt	-14.7%	nt	-17.6	nt
O=C(NCc1cccc(Cl)c1)c1ccc(NC(=O)N2CC3CCCN3c3ccccc32)cc1 (configuration not stated)	nt	23.4%	nt	-7.6	nt
COC(=O)c1nc(NC(=O)c2ccccc2Cl)n[nH]1	15.4%	7.4%	0.2%	6.1	-60.5*
COc1ccc([C@]23Cc4cc(OC)c(OC)cc4C(O2)c2c(cc(C)n(Cc4ccccc4)c2=O)O3)cc1	nt	nt	-0.7%[9.22 µM]	nt	nt
COc1ccc(C2C(=O)N(C3CCC(C)CC3)CC(=O)N2Cc2ccc(C)cc2)cc1OC (configuration not stated)	nt	-2.5%	nt	-1.6	nt
CCOC(=O)c1cccc(NC(=O)CCn2c(-c3ccc(F)cc3)cc(C(=O)OCC)c2C)c1	nt	-5.1%	nt	2.7	nt
O=[N+]([O-])c1ccccc1/C=C/CN1CCCCC1	7.7%	2.2%	0.5%	-28.1	-70.5*
O=C(NC1CCCCC1)N1CCC(n2c(=O)[nH]c3ccccc32)CC1	-3.7%	12.9%	-0.7%	-7.1	0.0
Cn1c(=O)c2cc(NC(=O)CC(C)(C)C)ccc2n1-c1ccccc1F	nt	nt	nt	-7.3	0.0
Cc1ccc(Cl)cc1NC(=O)CSC(N)=O	6.2%	7.5%	0.0%	-0.9	-67.9*
CCOc1ccc(C2=C(C(C)=O)Sc3nnc(C)n3N2C(C)=O)cc1	nt	?	nt	-10.6	nt
COC(=O)c1cccc(S(=O)(=O)N2CCN(c3nc4ccccc4s3)CC2)c1	10.1%	0.0%	-1.1%	6.0	-68.1*
CC(OC(=O)C1CC2CCCC(C1)C2=O)C(=O)Nc1cccc([N+](=O)[O-])c1 (configuration not stated)	10.2%	1.1%	3.4%	-1.3	8.7
S=c1[nH]nc(-c2cccnc2)n1/N=C/c1ccco1	11.1%	-1.7%	-0.2%	-12.1	-50.5*
COc1ccc(S(=O)(=O)N2CCCC(C(=O)NCc3ccncc3)C2)cc1Cl (configuration not stated)	2.2%	0.0%	0.3%	-1.1	-71.0*
CCCn1c(-c2cc(OC)c(OC)c(OC)c2)nc2c1c(=O)[nH]c(=O)n2Cc1ccccc1	12.6µM*	-5.6%	-0.5%	-0.2	9.2
CN(C)c1ccc(NC2=C(Cl)C(=O)c3ccccc3C2=O)cc1	-26.8%	9.3%	-1.8%	-21.3	-93.2*
COc1cccc(NC(=O)c2ccc3nc(Cc4ccccc4)oc3c2)c1	nt	-9.0%	nt	4.9	nt
O=C(CCN1CCCCCC1)Nc1ccc(F)cc1	14.3%	5.9%	-0.3%	-37.1	-83.6*
O=C(Nc1nnc(-c2ccc(Cl)cc2)o1)Nc1ccccc1Cl	4.0%	20.4%	-0.6%	-2.5	14.9
O=C(c1ccccc1F)N1CCN(Cc2ccc3c(c2)OCO3)CC1	23.2%	3.0%	-0.6%	-11.8	-67.4*
